Reference: PubChem BioAssay
A number with no mark means an inactive call. This is one part of the list. Calls of active or inactive are those of the source. Unless noted, no stated cut-off is given here; in the data, active means inhibition above about 30%; inactive means the rest.

How the values were obtained:
[1] = target: Nuclear receptor coactivator 3 (Homo sapiens) (UniProt Q9Y6Q9); experiment: NCOA3 GAL4-fusion reporter inhibition – cell-based, luminescence, quadruplicate, confirmation (AID 588792;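 active means mean inhibition over 43.08%, the solvent-only control mean plus 3 SD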;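 further: 0% = DMSO treated cells and 100% = gossypol at 36 µM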); conditions: HEK293 GAL4-SRC3 luciferase reporter, at 3.6 µM, active compounds read high
[2] = tested on: transactivating tegument protein VP16 (Human herpesvirus 1), Gal4-VP16 luciferase reporter; experiment: repression of VP16-driven luciferase reporter – cell-based, luminescence, high throughput, counter-screen for SRC3 inhibitor project (AID 588794); conditions: mammalian cells, at 3.6 µM, active compounds read high
[3] = tested on: transactivating tegument protein VP16 (Human herpesvirus 1); experiment: compounds suppressing VP16-driven luciferase signal – cell-based, luminescence, single concentration, counter-screen for SRC2 inhibitor project (AID 652007; in the data active means inhibition above about 36%); conditions: cell-based VP16 transactivation luciferase reporter, at 8.9 µM, active compounds read high
[4] = target: Nuclear receptor coactivator 2 (Homo sapiens) (UniProt Q15596); experiment: inhibition of GAL4-SRC2 driven luciferase expression – cell-based, luminescence, HEK293, triplicate, confirmation (AID 652008;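 active means mean inhibition above 46.5%, the solvent-only control mean plus 3 SD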;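 further: 0% = DMSO-treated cells and 100% = Gossypol at 36 µM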); conditions: HEK293 GAL4-SRC2 luciferase reporter, at 8.9 µM, active compounds read high
[5] = target: Nuclear receptor coactivator 1 (Homo sapiens) (UniProt Q15788); experiment: NCOA1 GAL4-fusion reporter inhibition – cell-based, luminescence, quadruplicate, confirmation (AID 588820;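 active means mean inhibition above 46.68%, the untreated control wells mean plus 3 SD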;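 further: 0% = DMSO wells and 100% = gossypol 36 µM treated wells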); conditions: HEK293 GAL4-SRC1 luciferase reporter, at 3.6 µM, active compounds read high
[6] = repression of VP16-driven luciferase reporter – cell-based, luminescence, high throughput, counter-screen for SRC1 inhibitor project (AID 588824; in the data active means inhibition above about 25%); conditions: cell-based VP16 transactivation luciferase luminescence; at 3.6 µM; active compounds read high
[7] = target: Galanin receptor type 2 (Homo sapiens) (UniProt O43603); experiment: blockers of human galanin receptor 2 – cell-based, confirmation (AID 866; in the data active means inhibition above about 27%;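 further: cells stimulated with galanin at about its EC80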); conditions: GALR2-expressing cells, antagonist mode, at 4 µM, active compounds read high
[8] = nonspecific BLA reporter inhibition – CHO NFAT-bla cells, FRET readout, counter-screen for GALR2 antagonist project, confirmation (AID 867;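 active means inhibition above the mean inhibition across tested compounds plus 3 SD, cut at about 27% in these data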;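 further: 0% = 500 nM thapsigargin stimulated wells and 100% = unstimulated BSA only wells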); conditions: beta-lactamase FRET, thapsigargin-stimulated, at 4.2 µM, active compounds read high

Sequence of Nuclear receptor coactivator 1 (Homo sapiens) (Q15788 whole entry, looked up, the tested form may be a part): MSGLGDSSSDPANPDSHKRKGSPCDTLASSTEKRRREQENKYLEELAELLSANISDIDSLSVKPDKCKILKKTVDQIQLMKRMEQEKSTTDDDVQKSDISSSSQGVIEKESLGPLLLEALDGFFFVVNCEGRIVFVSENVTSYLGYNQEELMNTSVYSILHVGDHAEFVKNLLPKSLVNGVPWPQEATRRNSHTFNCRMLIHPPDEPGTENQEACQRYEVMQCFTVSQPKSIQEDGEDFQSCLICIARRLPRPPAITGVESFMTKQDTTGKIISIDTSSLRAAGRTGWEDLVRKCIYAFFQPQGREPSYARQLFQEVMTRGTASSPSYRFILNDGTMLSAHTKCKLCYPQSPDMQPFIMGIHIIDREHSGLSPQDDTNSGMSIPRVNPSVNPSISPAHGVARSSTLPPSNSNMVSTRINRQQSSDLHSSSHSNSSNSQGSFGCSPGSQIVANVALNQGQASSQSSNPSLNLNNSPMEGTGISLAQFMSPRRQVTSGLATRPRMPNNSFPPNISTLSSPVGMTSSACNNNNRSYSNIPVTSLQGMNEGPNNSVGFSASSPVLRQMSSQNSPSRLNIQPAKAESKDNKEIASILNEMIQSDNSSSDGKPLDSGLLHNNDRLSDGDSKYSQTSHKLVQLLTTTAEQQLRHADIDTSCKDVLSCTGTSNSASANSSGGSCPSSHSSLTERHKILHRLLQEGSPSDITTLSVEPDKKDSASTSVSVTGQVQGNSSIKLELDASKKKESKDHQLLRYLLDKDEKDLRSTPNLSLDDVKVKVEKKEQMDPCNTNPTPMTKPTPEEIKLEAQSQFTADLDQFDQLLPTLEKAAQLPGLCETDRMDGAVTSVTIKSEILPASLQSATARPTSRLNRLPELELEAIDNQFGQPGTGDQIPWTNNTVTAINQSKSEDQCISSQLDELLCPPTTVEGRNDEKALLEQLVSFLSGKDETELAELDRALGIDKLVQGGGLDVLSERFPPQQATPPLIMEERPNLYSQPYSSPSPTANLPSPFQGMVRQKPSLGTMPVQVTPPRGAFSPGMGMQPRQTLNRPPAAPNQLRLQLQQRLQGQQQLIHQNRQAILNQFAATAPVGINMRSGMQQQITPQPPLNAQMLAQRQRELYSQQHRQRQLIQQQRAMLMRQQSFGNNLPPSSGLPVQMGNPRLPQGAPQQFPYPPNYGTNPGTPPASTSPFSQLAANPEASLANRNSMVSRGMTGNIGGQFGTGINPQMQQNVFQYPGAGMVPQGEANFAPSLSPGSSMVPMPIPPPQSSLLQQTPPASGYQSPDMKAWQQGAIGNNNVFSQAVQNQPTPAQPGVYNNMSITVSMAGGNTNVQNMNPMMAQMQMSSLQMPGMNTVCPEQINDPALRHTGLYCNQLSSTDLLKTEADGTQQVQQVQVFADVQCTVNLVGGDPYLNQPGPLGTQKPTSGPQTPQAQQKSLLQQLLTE
Sequence of Nuclear receptor coactivator 2 (Homo sapiens) (Q15596 whole entry, looked up, the tested form may be a part): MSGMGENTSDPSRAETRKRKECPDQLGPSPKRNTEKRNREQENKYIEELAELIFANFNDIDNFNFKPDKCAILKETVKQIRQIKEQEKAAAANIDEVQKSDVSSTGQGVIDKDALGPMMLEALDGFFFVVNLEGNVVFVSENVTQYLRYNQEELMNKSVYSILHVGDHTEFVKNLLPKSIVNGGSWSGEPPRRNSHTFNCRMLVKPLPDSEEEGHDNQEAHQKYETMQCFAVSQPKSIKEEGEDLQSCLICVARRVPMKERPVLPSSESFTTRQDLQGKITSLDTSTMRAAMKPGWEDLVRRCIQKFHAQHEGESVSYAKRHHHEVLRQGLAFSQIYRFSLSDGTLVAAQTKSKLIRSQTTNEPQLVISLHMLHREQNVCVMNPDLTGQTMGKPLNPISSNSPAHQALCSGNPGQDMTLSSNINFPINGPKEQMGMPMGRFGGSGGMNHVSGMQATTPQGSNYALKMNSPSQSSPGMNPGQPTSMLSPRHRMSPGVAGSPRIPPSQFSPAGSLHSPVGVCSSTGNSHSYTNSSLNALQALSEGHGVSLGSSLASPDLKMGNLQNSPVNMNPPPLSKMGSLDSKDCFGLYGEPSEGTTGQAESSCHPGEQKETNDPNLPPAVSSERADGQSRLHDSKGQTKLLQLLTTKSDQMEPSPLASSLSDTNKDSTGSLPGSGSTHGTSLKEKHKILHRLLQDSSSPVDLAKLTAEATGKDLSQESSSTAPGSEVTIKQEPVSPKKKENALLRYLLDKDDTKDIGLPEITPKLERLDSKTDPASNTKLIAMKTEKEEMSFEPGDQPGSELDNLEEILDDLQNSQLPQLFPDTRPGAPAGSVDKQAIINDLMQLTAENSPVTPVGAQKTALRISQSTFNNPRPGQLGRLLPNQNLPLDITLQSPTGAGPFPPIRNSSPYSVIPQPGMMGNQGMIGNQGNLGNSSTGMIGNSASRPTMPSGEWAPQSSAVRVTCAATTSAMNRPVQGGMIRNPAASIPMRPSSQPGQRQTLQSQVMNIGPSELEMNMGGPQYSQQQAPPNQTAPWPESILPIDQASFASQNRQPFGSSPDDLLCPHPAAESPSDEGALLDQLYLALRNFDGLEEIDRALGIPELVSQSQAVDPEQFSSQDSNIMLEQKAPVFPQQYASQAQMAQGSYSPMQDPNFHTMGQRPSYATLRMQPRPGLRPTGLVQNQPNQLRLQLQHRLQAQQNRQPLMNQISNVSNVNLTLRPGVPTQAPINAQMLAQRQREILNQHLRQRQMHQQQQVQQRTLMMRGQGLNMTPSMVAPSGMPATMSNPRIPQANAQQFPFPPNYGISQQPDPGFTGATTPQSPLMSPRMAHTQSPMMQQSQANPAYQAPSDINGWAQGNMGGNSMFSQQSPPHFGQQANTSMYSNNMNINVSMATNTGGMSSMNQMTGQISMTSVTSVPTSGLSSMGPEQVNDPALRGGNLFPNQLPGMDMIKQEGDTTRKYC
Sequence of Nuclear receptor coactivator 3 (Homo sapiens) (Q9Y6Q9 whole entry, looked up, the tested form may be a part): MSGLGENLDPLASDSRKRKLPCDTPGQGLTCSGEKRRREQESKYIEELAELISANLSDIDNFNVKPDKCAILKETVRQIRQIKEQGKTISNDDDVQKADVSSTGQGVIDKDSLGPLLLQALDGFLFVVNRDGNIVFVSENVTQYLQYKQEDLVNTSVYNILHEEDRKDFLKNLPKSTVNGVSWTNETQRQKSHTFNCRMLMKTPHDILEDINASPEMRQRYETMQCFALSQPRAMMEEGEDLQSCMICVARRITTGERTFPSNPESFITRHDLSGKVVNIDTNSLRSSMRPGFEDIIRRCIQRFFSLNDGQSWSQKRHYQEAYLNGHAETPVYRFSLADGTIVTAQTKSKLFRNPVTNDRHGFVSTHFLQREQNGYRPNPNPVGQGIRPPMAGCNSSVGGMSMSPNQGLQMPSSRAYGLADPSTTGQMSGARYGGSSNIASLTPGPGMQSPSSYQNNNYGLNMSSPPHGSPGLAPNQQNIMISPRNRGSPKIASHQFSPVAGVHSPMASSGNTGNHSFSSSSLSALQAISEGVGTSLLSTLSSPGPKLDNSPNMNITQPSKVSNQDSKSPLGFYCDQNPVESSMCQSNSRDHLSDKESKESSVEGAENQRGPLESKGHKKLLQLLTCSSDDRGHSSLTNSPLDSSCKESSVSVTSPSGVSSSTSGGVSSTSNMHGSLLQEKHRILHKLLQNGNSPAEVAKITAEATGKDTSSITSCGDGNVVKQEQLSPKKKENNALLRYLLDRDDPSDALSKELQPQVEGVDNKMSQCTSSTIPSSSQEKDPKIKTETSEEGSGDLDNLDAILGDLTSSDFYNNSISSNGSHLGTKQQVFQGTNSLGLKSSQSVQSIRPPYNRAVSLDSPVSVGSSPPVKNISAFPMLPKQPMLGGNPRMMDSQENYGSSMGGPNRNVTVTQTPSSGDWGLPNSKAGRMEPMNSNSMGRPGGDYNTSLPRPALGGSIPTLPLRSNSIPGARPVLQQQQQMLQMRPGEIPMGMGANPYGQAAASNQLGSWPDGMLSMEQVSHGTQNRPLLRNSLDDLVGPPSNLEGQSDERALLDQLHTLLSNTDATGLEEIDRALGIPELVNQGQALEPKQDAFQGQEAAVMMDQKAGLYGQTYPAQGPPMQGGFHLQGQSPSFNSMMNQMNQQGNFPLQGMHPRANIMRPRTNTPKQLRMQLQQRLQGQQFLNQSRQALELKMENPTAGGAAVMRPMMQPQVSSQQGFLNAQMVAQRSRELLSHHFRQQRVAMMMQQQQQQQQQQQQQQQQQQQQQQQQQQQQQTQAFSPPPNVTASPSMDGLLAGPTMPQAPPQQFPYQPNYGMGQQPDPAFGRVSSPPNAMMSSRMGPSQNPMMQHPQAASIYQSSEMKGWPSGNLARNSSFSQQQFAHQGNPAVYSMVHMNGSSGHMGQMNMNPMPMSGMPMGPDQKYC
Sequence of Galanin receptor type 2 (Homo sapiens) (O43603 whole entry, looked up): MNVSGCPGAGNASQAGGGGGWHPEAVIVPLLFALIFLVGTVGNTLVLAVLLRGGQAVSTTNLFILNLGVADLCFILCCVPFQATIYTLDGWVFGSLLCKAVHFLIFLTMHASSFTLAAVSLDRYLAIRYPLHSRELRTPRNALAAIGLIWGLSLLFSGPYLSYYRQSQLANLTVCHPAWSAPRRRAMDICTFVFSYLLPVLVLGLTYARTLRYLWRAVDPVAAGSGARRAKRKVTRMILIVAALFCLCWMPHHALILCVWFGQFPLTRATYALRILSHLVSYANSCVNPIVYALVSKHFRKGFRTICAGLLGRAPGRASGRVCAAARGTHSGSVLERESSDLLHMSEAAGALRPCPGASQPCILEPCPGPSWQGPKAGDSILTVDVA

Q: For COc1ccc(NC(=O)/C(Cl)=C(/Cl)S(=O)(=O)Cc2ccccc2)cn1, which inhibition [1] is on record?
A: -15.3%

Q: What about the inhibition [2] of the same molecule?
A: 8.74%

Q: And the inhibition [3]?
A: 80.4% (active)

Q: What about the inhibition [4] of the same molecule?
A: 72.4% (active)

Q: Which inhibition [1] does the source give for CC(=O)Nc1ccc(NC2=C/C(=N/S(=O)(=O)c3cccs3)c3ccccc3C2=O)cc1 here?
A: 3.29%

Q: What about the inhibition [2] of the same molecule?
A: 9.98%

Q: And the inhibition [3]?
A: 9.81%

Q: What about the inhibition [4] of the same molecule?
A: 49.5% (active)

Q: With CCN(CC)S(=O)(=O)c1ccc(N/N=C/c2cc(OC)ccc2O)nc1 as the molecule, how does the inhibition [1] read?
A: 31.4%

Q: And the inhibition [2]?
A: 31% (active)

Q: What about the inhibition [3] of the same molecule?
A: -11%

Q: And the inhibition [4]?
A: 19.9%

Q: Which inhibition [1] does the source give for Cc1c(/C(O)=C2\C(=O)C(=O)N(CCN(C)C)C2c2ccccc2)cnn1-c1ccccc1 (stereo not given) here?
A: 15.8%

Q: And the inhibition [2]?
A: -3.19%

Q: What about the inhibition [3] of the same molecule?
A: -15.3%

Q: And the inhibition [4]?
A: 10.1%

Q: Which inhibition [1] does the source give for O=S(=O)(/C(=C/c1ccc(C(F)(F)F)cc1)c1nc2ccccc2[nH]1)c1ccccc1 here?
A: 61.5% (active)

Q: And the inhibition [2]?
A: 58.3% (active)

Q: What about the inhibition [3] of the same molecule?
A: 71.8% (active)

Q: And the inhibition [4]?
A: 30.6%

Q: For O=C(C1=C(c2ccccc2)C(=O)c2ccccc2C1=O)c1ccccc1, which inhibition [1] is on record?
A: 93.3% (active)

Q: What about the inhibition [2] of the same molecule?
A: 90.4% (active)

Q: And the inhibition [3]?
A: 63.8% (active)

Q: And the inhibition [4]?
A: 66.4% (active)

Q: What does the source list for O=C(OCc1ccccc1)c1ccc(NCc2cc(O)ccc2O)cc1?
A: inhibition [1]: 70.6% (active); inhibition [2]: 25.9%; inhibition [3]: 94.5% (active); inhibition [4]: 90% (active)

Q: Which results are given for COc1cc(/C=C/C(=O)c2ccc(F)cc2)cc(OC)c1OC?
A: inhibition [1]: 50.5% (active); inhibition [2]: 34.7% (active); inhibition [3]: 21.9%; inhibition [4]: 28.1%

Q: Which results are given for COc1cccc(F)c1C(C[N+](=O)[O-])c1c(N)n(C)c(=O)n(C)c1=O (stereo not given)?
A: inhibition [1]: 42.5%; inhibition [2]: 24.4%; inhibition [3]: 14.7%; inhibition [4]: 28.2%

Q: For COc1ccc(-c2noc(CCC(=O)NCCCN3CCC(Cc4ccccc4)CC3)n2)cc1, which inhibition [1] is on record?
A: -0.27%

Q: And the inhibition [2]?
A: 10.7%

Q: What about the inhibition [3] of the same molecule?
A: -4.69%

Q: What about the inhibition [4] of the same molecule?
A: 15.6%

Q: For COc1ccc(OC)c(C2=NS(=O)(=O)N(C)C(C(=O)Nc3ccc(F)cc3F)=C2)c1, which inhibition [5] is on record?
A: -0.3%

Q: What about the inhibition [6] of the same molecule?
A: 4.07%

Q: For Cc1nnnn1/C(=C\c1ccccc1)C(=O)OCC(=O)N1CC2(C)CC1CC(C)(C)C2 (stereo not given), which inhibition [7] is on record?
A: 39% (active)

Q: And the inhibition [8]?
A: 16.1%

Q: What about the inhibition [1] of the same molecule?
A: 22.4%

Q: What about the inhibition [2] of the same molecule?
A: 44% (active)

Q: For O=C(Cc1ccc(Cl)cc1)c1c[nH]c(C(=O)NCc2cccnc2)c1, which inhibition [1] is on record?
A: 95.9% (active)

Q: What about the inhibition [2] of the same molecule?
A: 56% (active)

Q: And the inhibition [3]?
A: 93.5% (active)

Q: And the inhibition [4]?
A: 95.2% (active)

Q: Which inhibition [1] does the source give for O=S(=O)(c1ccc(F)cc1)c1snnc1-c1ccccc1 here?
A: 29%

Q: What about the inhibition [2] of the same molecule?
A: 8.39%

Q: And the inhibition [3]?
A: 27.8%

Q: And the inhibition [4]?
A: 28.7%

Q: For Cc1ccc(-n2nnnc2Sc2ccc(S(=O)(=O)NCCN(C)C)cc2[N+](=O)[O-])cc1, which inhibition [1] is on record?
A: 33.8%

Q: What about the inhibition [2] of the same molecule?
A: 35.9% (active)

Q: What about the inhibition [3] of the same molecule?
A: 18.6%

Q: What about the inhibition [4] of the same molecule?
A: 31.4%

Q: Which inhibition [1] does the source give for Cc1cccc(Nc2nc(N)nc(CCl)n2)c1C here?
A: 62.8% (active)

Q: And the inhibition [2]?
A: 31.1% (active)

Q: And the inhibition [3]?
A: 14.2%

Q: And the inhibition [4]?
A: 55.7% (active)

Q: For CCc1ccc(-c2nnn(CCC(=O)OC)n2)cc1, which inhibition [5] is on record?
A: -2.93%

Q: What about the inhibition [6] of the same molecule?
A: 9.9%

Q: Which inhibition [1] does the source give for Cc1ccc(/C=C2\SC(=S)N(CCCC(=O)Nc3ccc(O)cc3)C2=O)cc1 here?
A: 18.4%

Q: And the inhibition [2]?
A: 10.3%

Q: And the inhibition [3]?
A: 36.9% (active)

Q: What about the inhibition [4] of the same molecule?
A: 69.4% (active)

Q: Which inhibition [5] does the source give for CC(CNC(=O)c1cc(COc2ccc3ncccc3c2)on1)c1ccccc1 (stereo not given) here?
A: -0.59%

Q: What about the inhibition [6] of the same molecule?
A: 3.38%

Q: Which inhibition [5] does the source give for COc1ccc(NC(=O)C2CCN(c3cnccn3)CC2)cc1Cl here?
A: 1.5%

Q: And the inhibition [6]?
A: 1.48%

Q: Which results are given for COC(=O)c1sc2cnccc2c1N?
A: inhibition [5]: 21.5%; inhibition [6]: 4.54%

Q: Which inhibition [1] does the source give for Cc1ccc(-n2c(C)cc(C(=O)COc3cccnc3[N+](=O)[O-])c2C)cc1 here?
A: 34.5%

Q: What about the inhibition [2] of the same molecule?
A: -10.3%

Q: And the inhibition [3]?
A: -23%

Q: And the inhibition [4]?
A: 64% (active)

Q: Which results are given for Cc1ccccc1Nc1nc(N)nc(CCl)n1?
A: inhibition [1]: 22.9%; inhibition [2]: 0.42%; inhibition [3]: -11.3%; inhibition [4]: 52.5% (active)

Q: What does the source list for Cc1c(C(=O)N2CCN(Cc3ccc4c(c3)OCO4)CC2)sc2ncnc(N3CCN(c4ccccc4)CC3)c12?
A: inhibition [5]: 11.3%; inhibition [6]: 19.7%

Q: What does the source list for COc1ccc(Cc2nnc(N/N=C/c3ccc(O)cc3)[nH]c2=O)cc1OC?
A: inhibition [1]: 84.4% (active); inhibition [2]: 81% (active); inhibition [3]: 33.1%; inhibition [4]: 50.5% (active)

Q: Which inhibition [5] does the source give for CCOC(=O)c1ccc2c(c1)n(CC)c(/C=C/N(C)c1ccccc1)[n+]2CC here?
A: 29.7%

Q: What about the inhibition [6] of the same molecule?
A: 62.3% (active)
